Results published in the supplement of paper PMC12067093, “Discovery and optimisation of a covalent ligand for TRIM25 and its application to targeted protein ubiquitination” (Chemical Science, 2025).
Of roughly 21,000 targets only a part is listed; those with the largest changes were picked by preference.

Compound: CC1Cc2ccccc2N1C(=O)C1CCCN(C1)C(=O)CCl (mixture of isomers) [TRIM25 ligand 11 (diastereomer mixture)]
Experiment: probe-labelled cysteine peptide fold change vs DMSO (competition) (log2 fold change); higher = less target engagement (more negative = stronger competition)
Conditions: THP-1, incubation time: 4 h
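Note: competitive chemoproteomic profiling in live THP-1 cells with an iodoacetamide desthiobiotin (IA-DTB) probe, comparing probe-labelled peptide intensities in compound-treated cells against DMSO-treated controls.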

Sequence of UniProt O15381 (O15381 whole entry, looked up): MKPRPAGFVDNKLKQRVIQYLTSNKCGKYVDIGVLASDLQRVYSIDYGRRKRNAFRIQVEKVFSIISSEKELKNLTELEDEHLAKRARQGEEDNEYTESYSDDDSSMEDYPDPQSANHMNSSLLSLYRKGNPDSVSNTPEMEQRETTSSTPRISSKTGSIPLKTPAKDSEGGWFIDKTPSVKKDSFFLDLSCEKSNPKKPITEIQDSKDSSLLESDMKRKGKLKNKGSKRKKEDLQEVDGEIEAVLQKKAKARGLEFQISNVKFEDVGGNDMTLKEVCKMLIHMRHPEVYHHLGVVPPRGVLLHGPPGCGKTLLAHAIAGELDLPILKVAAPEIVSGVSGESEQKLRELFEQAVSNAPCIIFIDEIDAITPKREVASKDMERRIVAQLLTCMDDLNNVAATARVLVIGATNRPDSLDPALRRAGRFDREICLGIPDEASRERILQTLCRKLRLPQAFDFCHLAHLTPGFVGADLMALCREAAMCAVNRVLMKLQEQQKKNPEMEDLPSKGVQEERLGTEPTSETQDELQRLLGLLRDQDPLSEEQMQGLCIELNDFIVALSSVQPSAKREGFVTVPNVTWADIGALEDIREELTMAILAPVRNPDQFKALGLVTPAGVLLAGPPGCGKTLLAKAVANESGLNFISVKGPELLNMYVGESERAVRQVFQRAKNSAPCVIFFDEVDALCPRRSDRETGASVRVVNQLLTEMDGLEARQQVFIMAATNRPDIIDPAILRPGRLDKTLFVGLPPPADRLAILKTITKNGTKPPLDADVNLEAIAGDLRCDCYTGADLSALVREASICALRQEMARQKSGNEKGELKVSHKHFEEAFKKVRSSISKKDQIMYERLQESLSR
Sequence of UniProt O75914 (O75914 whole entry, looked up): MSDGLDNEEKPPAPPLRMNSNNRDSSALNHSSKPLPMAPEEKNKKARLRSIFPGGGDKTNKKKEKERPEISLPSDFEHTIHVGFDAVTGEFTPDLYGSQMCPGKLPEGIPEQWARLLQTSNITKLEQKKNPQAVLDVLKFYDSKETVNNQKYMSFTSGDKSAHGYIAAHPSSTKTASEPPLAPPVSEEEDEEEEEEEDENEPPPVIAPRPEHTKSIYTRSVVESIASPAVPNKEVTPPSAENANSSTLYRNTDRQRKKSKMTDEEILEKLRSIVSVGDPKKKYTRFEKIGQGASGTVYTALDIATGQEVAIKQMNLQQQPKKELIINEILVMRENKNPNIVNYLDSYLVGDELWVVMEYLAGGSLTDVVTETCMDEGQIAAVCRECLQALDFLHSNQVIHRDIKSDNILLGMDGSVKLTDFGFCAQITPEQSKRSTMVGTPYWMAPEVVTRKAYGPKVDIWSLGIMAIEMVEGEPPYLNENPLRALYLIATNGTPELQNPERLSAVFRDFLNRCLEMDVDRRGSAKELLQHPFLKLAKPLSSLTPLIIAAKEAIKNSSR
Sequence of UniProt O60524 (O60524 whole entry, looked up): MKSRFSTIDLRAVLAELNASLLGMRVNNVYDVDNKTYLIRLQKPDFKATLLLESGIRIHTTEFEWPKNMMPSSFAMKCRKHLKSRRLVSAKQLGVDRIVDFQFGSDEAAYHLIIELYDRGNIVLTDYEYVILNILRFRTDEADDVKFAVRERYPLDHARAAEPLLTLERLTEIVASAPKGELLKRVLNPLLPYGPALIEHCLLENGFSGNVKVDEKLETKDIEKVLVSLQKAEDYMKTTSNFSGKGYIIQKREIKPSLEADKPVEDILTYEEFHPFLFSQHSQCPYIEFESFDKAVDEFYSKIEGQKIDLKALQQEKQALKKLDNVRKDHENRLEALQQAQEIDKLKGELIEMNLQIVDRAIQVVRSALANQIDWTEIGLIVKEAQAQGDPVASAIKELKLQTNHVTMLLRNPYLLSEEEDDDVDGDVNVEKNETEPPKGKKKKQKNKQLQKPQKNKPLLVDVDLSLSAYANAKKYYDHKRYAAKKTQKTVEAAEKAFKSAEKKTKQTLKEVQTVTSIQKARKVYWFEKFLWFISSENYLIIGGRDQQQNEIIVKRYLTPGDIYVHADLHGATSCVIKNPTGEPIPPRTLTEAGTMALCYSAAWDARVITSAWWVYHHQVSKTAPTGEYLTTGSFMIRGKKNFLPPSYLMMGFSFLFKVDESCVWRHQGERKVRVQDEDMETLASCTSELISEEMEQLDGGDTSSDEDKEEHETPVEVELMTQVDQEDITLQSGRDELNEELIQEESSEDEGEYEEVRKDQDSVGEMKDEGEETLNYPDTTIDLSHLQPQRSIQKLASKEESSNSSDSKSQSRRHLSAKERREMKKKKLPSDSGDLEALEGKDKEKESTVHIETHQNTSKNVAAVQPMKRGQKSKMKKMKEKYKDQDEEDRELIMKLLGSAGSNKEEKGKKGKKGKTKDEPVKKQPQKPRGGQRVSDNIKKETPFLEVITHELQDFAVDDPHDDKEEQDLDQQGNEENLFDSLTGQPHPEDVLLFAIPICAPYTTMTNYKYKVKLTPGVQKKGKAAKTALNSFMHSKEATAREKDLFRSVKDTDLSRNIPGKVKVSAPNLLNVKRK
Sequence of UniProt Q9BXW6 (Q9BXW6 whole entry, looked up): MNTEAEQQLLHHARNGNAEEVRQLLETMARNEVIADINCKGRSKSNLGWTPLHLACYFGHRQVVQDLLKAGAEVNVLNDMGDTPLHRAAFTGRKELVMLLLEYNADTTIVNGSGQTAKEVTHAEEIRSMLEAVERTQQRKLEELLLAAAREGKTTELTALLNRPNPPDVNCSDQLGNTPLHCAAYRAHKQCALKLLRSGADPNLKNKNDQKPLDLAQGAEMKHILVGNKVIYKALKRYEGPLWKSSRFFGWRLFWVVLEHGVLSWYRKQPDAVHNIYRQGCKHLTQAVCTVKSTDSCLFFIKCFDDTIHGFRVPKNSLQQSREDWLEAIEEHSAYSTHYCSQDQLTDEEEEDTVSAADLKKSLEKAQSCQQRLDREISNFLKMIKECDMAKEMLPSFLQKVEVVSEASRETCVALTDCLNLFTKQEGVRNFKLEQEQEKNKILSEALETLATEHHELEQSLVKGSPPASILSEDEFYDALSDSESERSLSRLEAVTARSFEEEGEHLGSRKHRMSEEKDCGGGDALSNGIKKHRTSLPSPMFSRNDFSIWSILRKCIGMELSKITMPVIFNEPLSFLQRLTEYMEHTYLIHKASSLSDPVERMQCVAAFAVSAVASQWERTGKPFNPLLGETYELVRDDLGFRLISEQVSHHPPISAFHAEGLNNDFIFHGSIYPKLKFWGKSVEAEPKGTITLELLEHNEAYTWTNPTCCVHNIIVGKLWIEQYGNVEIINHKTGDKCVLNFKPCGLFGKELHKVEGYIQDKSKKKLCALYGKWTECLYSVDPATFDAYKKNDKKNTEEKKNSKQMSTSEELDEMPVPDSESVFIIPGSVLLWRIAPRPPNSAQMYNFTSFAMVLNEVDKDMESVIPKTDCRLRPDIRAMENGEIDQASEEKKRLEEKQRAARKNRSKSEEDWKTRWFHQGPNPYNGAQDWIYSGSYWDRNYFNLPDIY
Sequence of UniProt P09874 (P09874 whole entry, looked up): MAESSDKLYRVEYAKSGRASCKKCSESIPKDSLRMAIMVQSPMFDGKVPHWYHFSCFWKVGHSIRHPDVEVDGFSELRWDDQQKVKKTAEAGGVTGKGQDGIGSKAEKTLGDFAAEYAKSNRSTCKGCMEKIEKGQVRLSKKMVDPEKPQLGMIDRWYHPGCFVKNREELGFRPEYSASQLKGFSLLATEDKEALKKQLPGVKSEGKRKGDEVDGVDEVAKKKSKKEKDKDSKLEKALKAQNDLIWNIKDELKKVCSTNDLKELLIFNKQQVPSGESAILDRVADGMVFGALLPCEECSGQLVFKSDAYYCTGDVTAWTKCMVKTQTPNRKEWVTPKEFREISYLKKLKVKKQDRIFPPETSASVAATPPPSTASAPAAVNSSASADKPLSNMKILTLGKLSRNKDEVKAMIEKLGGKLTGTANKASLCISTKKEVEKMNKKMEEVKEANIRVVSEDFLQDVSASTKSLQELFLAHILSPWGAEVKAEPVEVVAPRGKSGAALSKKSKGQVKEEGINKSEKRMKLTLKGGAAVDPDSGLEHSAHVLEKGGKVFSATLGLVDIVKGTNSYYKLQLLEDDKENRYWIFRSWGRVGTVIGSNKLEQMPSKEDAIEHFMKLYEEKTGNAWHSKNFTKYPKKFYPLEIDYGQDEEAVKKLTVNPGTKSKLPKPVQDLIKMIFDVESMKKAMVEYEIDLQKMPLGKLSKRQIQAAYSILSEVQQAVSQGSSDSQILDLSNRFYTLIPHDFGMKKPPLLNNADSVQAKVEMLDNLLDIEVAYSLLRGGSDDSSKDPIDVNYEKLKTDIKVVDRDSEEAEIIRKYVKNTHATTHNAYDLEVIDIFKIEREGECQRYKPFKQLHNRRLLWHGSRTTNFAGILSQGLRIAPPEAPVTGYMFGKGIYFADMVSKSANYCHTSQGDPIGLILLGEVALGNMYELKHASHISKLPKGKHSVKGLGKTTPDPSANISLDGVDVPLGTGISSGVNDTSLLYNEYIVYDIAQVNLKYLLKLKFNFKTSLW
Sequence of UniProt O75607 (O75607 whole entry, looked up): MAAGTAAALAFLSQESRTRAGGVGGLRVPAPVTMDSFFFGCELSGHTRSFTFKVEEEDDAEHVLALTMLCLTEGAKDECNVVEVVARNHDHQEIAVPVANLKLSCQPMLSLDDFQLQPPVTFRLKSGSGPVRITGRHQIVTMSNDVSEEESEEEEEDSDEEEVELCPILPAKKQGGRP
Sequence of UniProt Q9BRP1 (Q9BRP1 whole entry, looked up): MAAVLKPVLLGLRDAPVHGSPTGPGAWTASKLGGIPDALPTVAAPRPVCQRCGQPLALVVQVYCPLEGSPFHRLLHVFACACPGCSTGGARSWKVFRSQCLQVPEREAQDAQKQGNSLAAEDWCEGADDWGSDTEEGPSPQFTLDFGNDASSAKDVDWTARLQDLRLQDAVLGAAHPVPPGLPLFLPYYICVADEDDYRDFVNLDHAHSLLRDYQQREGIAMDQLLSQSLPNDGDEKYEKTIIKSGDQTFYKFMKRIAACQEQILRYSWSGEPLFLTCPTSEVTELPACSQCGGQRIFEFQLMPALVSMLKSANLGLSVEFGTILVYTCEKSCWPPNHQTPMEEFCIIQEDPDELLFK

Target | probe-labelled cysteine peptide fold change (10 µM) | probe-labelled cysteine peptide fold change (50 µM)
PARP4_Q9UKK3_1099_LLVYGFIPHCTQATLCALIQEK (UniProt Q9UKK3) | 0.224 | -0.243
NVL_O15381_803_EASICALR (UniProt O15381) | 0.0326 | 0.175
NUP155_O75694_667_HNGICIYFSR (UniProt O75694) | -0.0348 | 0.207
PAK3_O75914_424_LTDFGFCAQITPEQSKR (UniProt O75914) | -0.27 | -0.161
NPM3_O75607_79_VEEEDDAEHVLALTMLCLTEGAKDECNVVEVVAR (UniProt O75607) | -0.083 | 0.00371
OAT_P04181_150_VLPMNTGVEAGETACK (UniProt P04181) | 0.0276 | 0.0487
NUP155_O75694_373_LYFSTCPFR (UniProt O75694) | 0.15 | 0.262
PDLIM1_O00151_286_HRHPECYVCTDCGTNLK (UniProt O00151) | 0.117 | 0.192
PARP1_P09874_845_IEREGECQR (UniProt P09874) | -0.00747 | 0.129
NEMF_O60524_663_VDESCVWR (UniProt O60524) | 0.233 | 0.569
PARK7_Q99497_46_DPVQCSR (UniProt Q99497) | 0.105 | 0.0666
OSBPL1A_Q9BXW6_340_EDWLEAIEEHSAYSTHYCSQDQLTDEEEEDTVSAADLKK (UniProt Q9BXW6) | 0.199 | -0.153
PDCD2L_Q9BRP1_191_LQDAVLGAAHPVPPGLPLFLPYYICVADEDDYRDFVNLDHAHSLLR (UniProt Q9BRP1) | -0.928 | 0.29
NUP210_Q8TEM1_746_FVCAPPSR (UniProt Q8TEM1) | 0.0568 | 0.329
